High-throughput results deposited in PubChem BioAssay by National Center for Advancing Translational Sciences (NCATS).
Hits are enriched below; roughly 19% of the tested compounds scored in any of these assays.
HT1080NT lethal: qHTS for induction of synthetic lethality in tumor cells producing 2HG: qHTS for the HT-1080-NT fibrosarcoma cell line; HT-1080-NT fibrosarcoma viability, CellTiter-Glo ATP luminescence, 48 h; Potency, µM (highest dose often 46.1 µM), actives largely listed as cytotoxic; AID 686970, 2013; hit rate 1.6% among 360,000;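 note: NT is the 2HG producing partner of a matched IDH1 knockdown line; nearly all actives have a fitted effect of over 55% in size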
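Viability by CellTiter-Glo luminescence after 48 h compound exposure at 37C of HT-1080-NT cells (750/well, RPMI, 5% FBS). % activity scaled between DMSO wells and medium-only wells, then curve-fitted and categorized by curve class.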
DT40 TDP1 no CPT: qHTS for Inhibitors of human tyrosyl-DNA phosphodiesterase 1 (TDP1): qHTS in cells in absence of CPT. DT40 Tdp1-/- hTDP1 cells, no CPT, ATP luminescence, 48 h. Potency, µM (doses to about 46.2 µM), usual class: inhibitors. hit rate 15% among 420,000; note: nearly all actives have a fitted effect of over 55% in size
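Compound effects on proliferation are scored in DT40 Tdp1-/-;hTDP1 cells in the absence of CPT. ATP levels (CellTiter-Glo luminescence) are recorded after a ≥48 hr, 37 °C incubation.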
IL-1B inflam inh: qHTS for Inhibitors of Inflammasome Signaling: IL-1-beta AlphaLISA Primary Screen | THP-1 LPS/ATP IL-1B secretion, AlphaLISA, 16 h; hits give low values | activity change, % at 57.5 µM | hit rate 4.7% among 360,000; in the data active = activity change below about -50%; inconclusive = mostly about -30% to -49%
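Secreted IL-1B measured by AlphaLISA bead assay after 16 h compound exposure of THP-1 cells; compounds (final up to 57.5 uM) added 1 h before LPS (250 ng/mL) and ATP (1.25 mM) stimulation; lower signal means less secretion.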
HT1080 IDH1KD tx: qHTS for induction of synthetic lethality in tumor cells producing 2HG: qHTS for the HT-1080-IDH1KD cell line | Potency, µM (top dose mostly 46.1 µM), usual class: cytotoxic | HT-1080 IDH1 knockdown viability, ATP luminescence, 48 h | AID 686971, 2013 | hit rate 2% among 360,000
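HT-1080-IDH1KD cells (IDH1 knocked down), 750/well in RPMI with 5% FBS, treated with compound 48 h at 37 degrees C. Viability by CellTiter-Glo luminescence, normalised to DMSO and no-cell wells; concentration-response curves classed.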
DT40 TDP1 CPT: qHTS for Inhibitors of human tyrosyl-DNA phosphodiesterase 1 (TDP1): qHTS in cells in presence of CPT; chicken DT40 Tdp1-/-;hTDP1 cells + 20 nM CPT, ATP luminescence, 48 h; Potency, µM (series often up to 46.2 µM), usual class: inhibitors; hit rate 12% among 420,000; AID 686979, 2013; note: nearly all actives have a fitted effect of over 55% in size
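Chicken DT40 Tdp1-/- cells stably complemented with human TDP1 were seeded at 400 cells/well in medium containing 20 nM camptothecin, exposed to pin-transferred compounds, and grown at 37 °C for at least 48 hr. Viability was read as ATP luminescence.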
A number is an active result; n = inactive; u = inconclusive; x = not tested or not shown; [ ] = dose if it differs, or a comment. Unless noted, calls come from the whole dose curve; as a rule, active = well fitted curve in the direction sought with a large enough effect; inconclusive = small, poorly fitted or top-dose-only effect, or another doubt; inactive = no such curve, though single readings can be large; an effect the other way counts as inactive or inconclusive.

SMILES	HT1080NT lethal	DT40 TDP1 no CPT	IL-1B inflam inh	HT1080 IDH1KD tx	DT40 TDP1 CPT
Cc1oc(-c2ccccc2Cl)nc1CS(=O)CC(=O)NCCc1ccccc1 (configuration not stated)	n	n	n	n	n
COc1ccc(OCc2cc(C(=O)N3CCC(OC)CC3)no2)c2ccccc12	n	14.6µM	n	n	23.1µM
Cc1[nH]n2c(=O)c3c(nc2c1-c1ccc(F)cc1)CCCC3	n	u	n	n	16µM
CN1C[C@H]2CON(C)[C@H]2C[C@H]1c1cccc(-c2ccc(C#N)cc2)c1	n	n	n	n	n
O=C(NCCOc1ccccc1)c1cc2ccccc2o1	n	n	n	n	n
CC(=O)N1CCN(c2ccc(S(=O)(=O)N3CCOCC3)cc2[N+](=O)[O-])CC1	n	n	n	n	n
C[C@@H]1CCC2[C@@H](C)[C@@H](O)O[C@@H]3O[C@@]4(C)CC[C@@H]1[C@@]23OO4 (some centres not stated)	x	0.094µM	x	x	0.041µM
CCCn1nnc(NC(=O)c2ccc3c(c2)OCO3)n1	n	n	n	n	n
CCc1ccc(CN2CCC(Oc3ccc(C(=O)N4CCCC4)cc3)CC2)cc1	n	u	n	n	18µM
Cc1cc(C)nc(/N=C(\NC(=O)C(C)(C)C)Nc2ccccc2)n1	n	n	n	n	n
CC(=O)Nc1nonc1-c1nc2ccccc2n1Cc1nnc(C)o1	n	n	n	n	n
COc1cc(C(=O)OCC(=O)N2CCCCCC2)c([N+](=O)[O-])cc1OC	n[9.24 µM]	n	n	n	u
Cc1cccc(-c2nc3c(C#N)c[nH]n3c2NC2CCCCC2)c1	x	20.6µM	x	x	u
CCCCCCC(=O)N/N=C1\CCCc2ccccc21	n	n	n	n	n
Cc1ccc2nc(/C(C#N)=C/c3cn[nH]c3-c3ccc(F)cc3)[nH]c2c1	u	18µM	u	u	u
CC(C)OCCCN1C(=O)c2ccccc2C1C(=O)NC1CCCCC1 (configuration not stated)	n[9.24 µM]	n	n	n	n
CCOc1ccc2ccccc2c1/C=N/NC(=O)CNC(=O)c1ccccc1F	n	u	n	n	n
COC(=O)c1ccc(C(=O)OC)c(NC(=O)c2cnn3c(C(F)F)cc(-c4ccc(C)cc4)nc23)c1	x	n	x	x	n
O=C(Nc1ccc(Oc2ccccc2)cc1)c1ccc2sc([C@H]3C[C@H](O)[C@@H](CO)O3)nc2c1	7.3µM	21µM	n	2.6µM	u
CCn1c(C)c(C)c2cc(C(=O)NCc3ccc(OC)cc3OC)ccc21	x	15µM	x	x	18µM
CCN1C(=O)[C@H]2[C@@H](c3ccc(-c4cccc(Cl)c4)c(OC)c3)N[C@@](CC(C)C)(C(=O)OC)[C@H]2C1=O	n	u	-61	n	u
COc1ccc(-n2nnnc2S(=O)(=O)CC(=O)N2CCCCC2)cc1	20.6µM	1.46µM	-109.7	20.6µM	2.59µM
CCC(=O)Nc1nc2ccc3nc(C)sc3c2s1	n	21µM	n	n	u
CCn1c(=O)c2cc(C(=O)NCCCOC)sc2c2ccccc21	u	10µM	-50	u	18µM
COc1cccc(COc2ccccc2C2Nc3ccc(Br)cc3C(=O)N2NC(=O)c2ccncc2)c1 (configuration not stated)	n	u	u	n	u
Cc1cccc(-c2nnc(SCC(=O)C(C)(C)C)n2C)c1	u	u	n	n	n
CC(C)CC(N)c1csc(Nc2ccccn2)n1 (configuration not stated)	u	u	-50	u	15µM
COc1ccc(NC(=O)Nc2nnc(-c3ccccc3SCc3ccccc3)s2)cc1	n	6.51µM	n	n	18.4µM
COc1ccccc1-c1cc2c(c(OC)c1)OCCN(CCC(C)c1ccc(C)o1)C2 (configuration not stated)	x	n	x	x	n[9.04 µM]
O=S1OC(c2ccccc2)c2cc(Cl)ccc21 (configuration not stated)	n	n	-111	n	n
